Assay results: PubChem BioAssay AID1159580 (chemical genetic matrix, 2015)
Several values for one entry are separate records, joined by “and”; a condition that tells them apart may be missing. Identical values can stand only once. About 2,000 (36%) of roughly 5,500 compounds were called active. Not shown: some 18% with an inconclusive outcome. No stated cut-off is given here; in the data, active means normalized growth mostly below about 0.91 (no sharp cut-off); inconclusive means no clear call, values can overlap the other calls; inactive means mostly above about 0.92. This is one part of the list.

Assay: chemical genetic growth profiling, strain panel (AID 1159580);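 further: tested at 20 µM; growth read once vehicle control cultures reached saturation at 30 °C; 1 = growth at the plate median or of vehicle wells; lower values mean less growth of the strain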
Settings: S. cerevisiae deletion strains, growth OD

Measured: normalized growth

COc1ccc2ccc(=O)oc2c1
inactive: locus YAL013W, strain DEP1, active compounds read low 1.01 | locus YAL021C, strain ccr4, active compounds read low 1 | locus YAL026C, strain drs2, active compounds read low 1 | locus YAL030W, strain snc1, active compounds read low 1 | locus YBL061C, strain skt5, active compounds read low 1 | locus YBR009C, strain hhf1, active compounds read low 1.02 | locus YBR021W, strain FUR4, active compounds read low 0.997 | locus YBR023C, strain chs3, active compounds read low 1.01 | locus YBR171W, strain sec66, active compounds read low 0.988 | locus YBR229C, strain ROT2, active compounds read low 1.02 | locus YBR231C, strain swc5, active compounds read low 0.987 | locus YBR279W, strain paf1, active compounds read low 1 | locus YCL011C, strain gbp2, active compounds read low 0.98 | locus YCL016C, strain dcc1, active compounds read low 1 | locus YCL029C, strain bik1, active compounds read low 0.999 | locus YCL061C, strain MRC1, active compounds read low 1 | locus YCL069W, strain vba3, active compounds read low 0.988 | locus YCR088W, strain abp1, active compounds read low 0.992 | locus YDL005C, strain med2, active compounds read low 0.996 | locus YDL035C, strain GPR1, active compounds read low 1.04 | locus YDL040C, strain nat1, active compounds read low 1 | locus YDL074C, strain BRE1, active compounds read low 1.04 | locus YDL101C, strain DUN1, active compounds read low 1.01 | locus YDL185W, strain tfp1, active compounds read low 1.03 | locus YDL192W, strain arf1, active compounds read low 1.01 | locus YDR001C, strain nth1, active compounds read low 0.991 | locus YDR069C, strain doa4, active compounds read low 0.99 | locus YDR101C, strain arx1, active compounds read low 0.985 | locus YDR137W, strain rgp1, active compounds read low 0.977 | locus YDR150W, strain NUM1, active compounds read low 1.01 | locus YDR159W, strain sac3, active compounds read low 0.973 | locus YDR162C, strain NBP2, active compounds read low 1.03 | locus YDR195W, strain ref2 1.01 | locus YDR297W, strain sur2, active compounds read low 1 | locus YDR318W, strain mcm21, active compounds read low 1.02 | locus YDR334W, strain swr1, active compounds read low 0.987 | locus YDR335W, strain msn5, active compounds read low 0.998 | locus YDR388W, active compounds read low 1.04 | locus YDR392W, strain spt3, active compounds read low 0.964 | locus YDR502C, strain sam2, active compounds read low 1.02 | locus YEL003W, strain gim4, active compounds read low 1.01 | locus YEL037C, strain rad23, active compounds read low 1 | locus YEL061C, strain CIN8 (second series), active compounds read low 0.983 | locus YEL061C, strain CIN8, active compounds read low 1.01 | locus YER015W, strain faa2, active compounds read low 1 | locus YER016W, strain bim1, active compounds read low 1 | locus YER110C, active compounds read low 1.02 | locus YER111C, strain swi4, active compounds read low 0.998 | locus YER155C, strain BEM2 (second series), active compounds read low 0.97 | locus YER155C, strain BEM2, active compounds read low 1 | locus YER167W, strain BCK2, active compounds read low 1.01 | locus YFR010W, strain ubp6, active compounds read low 0.98 | locus YGL078C, strain dbp3, active compounds read low 1.01 | locus YGL086W, strain mad1, active compounds read low 1.02 | locus YGL167C, strain pmr1, active compounds read low 1.02 | locus YGL173C, strain kem1, active compounds read low 1.02 | locus YGL227W, strain vid30, active compounds read low 0.983 | locus YGL240W, strain doc1, active compounds read low 0.973 | locus YGL248W, strain PDE1, active compounds read low 1.05 | locus YGL253W, strain hxk2, active compounds read low 0.986 | locus YGR135W, strain pre9, active compounds read low 1.01 | locus YGR252W, strain gcn5, active compounds read low 0.964 | locus YHR013C, strain ard1, active compounds read low 1.04 | locus YHR027C, strain rpn1, active compounds read low 0.999 | locus YHR030C, strain SLT2, active compounds read low 1.02 and 0.994 | locus YHR079C, strain IRE1 (second series), active compounds read low 1.01 | locus YHR079C, strain IRE1, active compounds read low 0.997 | locus YHR094C, strain hxt1, active compounds read low 1.04 | locus YHR129C, strain ARP1, active compounds read low 1.02 | locus YHR142W, strain chs7, active compounds read low 1.01 | locus YHR200W, strain rpn10, active compounds read low 1.01 | locus YIL066C, strain RNR3, active compounds read low 1.02 | locus YIL073C, strain SPO22, active compounds read low 1.11 | locus YIL125W, strain kgd1, active compounds read low 1.03 | locus YIR030C, strain dcg1, active compounds read low 1.01 | locus YJL092W, strain hpr5, active compounds read low 0.998 | locus YJL095W, strain BCK1 (second series), active compounds read low 1.01 | locus YJL095W, strain BCK1, active compounds read low 1.01 and 1.02 | locus YJL115W, strain asf1, active compounds read low 0.992 | locus YJL129C, strain trk1, active compounds read low 0.99 | locus YJL134W, strain LCB3, active compounds read low 1.01 | locus YJL154C, strain vps35, active compounds read low 0.999 | locus YJL164C, strain tpk1, active compounds read low 1.02 | locus YJL166W, strain qcr8, active compounds read low 1.01 | locus YJL168C, strain set2, active compounds read low 1.02 | locus YJL187C, strain SWE1 (second series), active compounds read low 1.02 | locus YJL187C, strain SWE1, active compounds read low 0.995 | locus YJR066W, strain TOR1, active compounds read low 0.934 | locus YKL009W, strain mrt4, active compounds read low 1 | locus YKL068W, active compounds read low 1.04 | locus YKL085W, strain MDH1 (second series), active compounds read low 1.02 | locus YKL085W, strain MDH1, active compounds read low 1.02 | locus YKL160W, strain elf1, active compounds read low 1.02 | locus YKR001C, strain vps1, active compounds read low 1.03 | locus YKR026C, strain gcn3, active compounds read low 0.98 | locus YKR091W, strain srl3, active compounds read low 1.02 | locus YLL001W, strain dnm1, active compounds read low 0.985 | locus YLL026W, active compounds read low 1 | locus YLL041C, strain sdh2, active compounds read low 0.996 | locus YLR027C, strain aat2, active compounds read low 0.992 | locus YLR039C, strain RIC1, active compounds read low 1.15 | locus YLR058C, strain SHM2, active compounds read low 1.02 | locus YLR102C, strain apc9, active compounds read low 1.03 | locus YLR113W, strain HOG1, active compounds read low 1.02 | locus YLR221C, strain rsa3, active compounds read low 0.987 | locus YLR258W, strain gsy2, active compounds read low 1.02 | locus YLR262C, strain YPT6 (second series), active compounds read low 1.02 | locus YLR268W, strain sec22, active compounds read low 1.02 | locus YLR320W, strain mms22, active compounds read low 0.993 | locus YLR330W, strain CHS5, active compounds read low 1.03 | locus YLR342W, strain FKS1 (second series), active compounds read low 1.05 | locus YLR342W, strain FKS1, active compounds read low 1 | locus YLR357W, strain rsc2, active compounds read low 0.984 | locus YLR370C, strain arc18, active compounds read low 0.989 | locus YLR371W, strain rom2, active compounds read low 1.05 | locus YLR384C, strain iki3, active compounds read low 0.995 | locus YLR418C, strain cdc73, active compounds read low 1.02 | locus YML016C, strain PPZ1, active compounds read low 1.02 | locus YML032C, strain rad52, active compounds read low 0.997 | locus YML120C, strain ndi1, active compounds read low 0.999 | locus YML124C, strain tub3, active compounds read low 1.02 | locus YMR058W, strain fet3, active compounds read low 0.98 | locus YMR078C, strain ctf18, active compounds read low 1.01 | locus YMR125W, strain sto1, active compounds read low 0.984 | locus YMR129W, active compounds read low 1.01 | locus YMR205C, strain PFK2, active compounds read low 1.06 | locus YMR223W, strain ubp8, active compounds read low 1.02 | locus YMR231W, strain pep5, active compounds read low 0.996 | locus YMR307W, strain GAS1, active compounds read low 1.09 | locus YNL067W, strain RPL9B, active compounds read low 1.01 | locus YNL071W, strain lat1, active compounds read low 1.01 | locus YNL153C, strain GIM3, active compounds read low 1.01 | locus YNL183C, strain NPR1, active compounds read low 0.949 | locus YNL209W, strain ssb2, active compounds read low 1.01 | locus YNL233W, strain BNI4, active compounds read low 1.04 | locus YNL248C, strain rpa49, active compounds read low 0.974 | locus YNL250W, strain rad50, active compounds read low 1.07 | locus YNL271C, strain bni1, active compounds read low 1.01 | locus YNL298W, strain CLA4, active compounds read low 0.997 | locus YNL307C, strain MCK1, active compounds read low 1.03 | locus YNL322C, strain KRE1 (second series), active compounds read low 1 | locus YNL322C, strain KRE1, active compounds read low 1 | locus YNR049C, strain mso1, active compounds read low 1 | locus YNR052C, strain pop2, active compounds read low 1.04 | locus YOL006C, strain TOP1, active compounds read low 1.09 | locus YOL012C, strain htz1 0.887 | locus YOL147C, strain pex11, active compounds read low 1.02 | locus YOR001W, strain rrp6, active compounds read low 0.954 | locus YOR061W, strain CKA2, active compounds read low 1.02 | locus YOR069W, strain VPS5, active compounds read low 0.999 | locus YOR070C, strain gyp1, active compounds read low 1.01 | locus YOR080W, strain dia2, active compounds read low 1 | locus YOR083W, strain WHI5, active compounds read low 1.06 | locus YOR106W, strain vam3, active compounds read low 1.01 | locus YOR136W, strain idh2, active compounds read low 1.01 | locus YOR144C, strain elg1, active compounds read low 1.01 | locus YOR184W, strain ser1, active compounds read low 1 | locus YOR231W, strain MKK1, active compounds read low 1.01 | locus YOR265W, strain rbl2, active compounds read low 0.996 | locus YOR270C, strain vph1, active compounds read low 1.07 | locus YOR290C, strain snf2, active compounds read low 0.995 | locus YOR316C, strain cot1, active compounds read low 1.01 | locus YPL051W, strain arl3, active compounds read low 0.995 | locus YPL055C, strain LGE1, active compounds read low 1.07 | locus YPL078C, strain atp4, active compounds read low 1.01 | locus YPL106C, strain sse1, active compounds read low 0.98 | locus YPL240C, strain hsp82, active compounds read low 0.995 | locus YPL241C, strain CIN2, active compounds read low 1.02 | locus YPL256C, strain CLN2, active compounds read low 0.994 | locus YPR119W, strain clb2, active compounds read low 1.01 | locus YPR141C, strain kar3, active compounds read low 1.01 | locus YPR163C, strain tif3, active compounds read low 1.02 | locus YPR167C, strain met16, active compounds read low 1.02 | strain wtn01, active compounds read low 1.01
